Assay outcomes as filed in PubChem.
Only some compounds are listed: those with a hit (about 2.2% of all), similar ones and a draw of the others.
Abeta rescue: restores growth of yeast expressing A-beta42 peptide | yeast expressing A-beta42, growth rescue, OD600, 48 h; response scale: 0% DMSO, 100% iron-clioquinol control | Potency, µM (series often up to 46.1 µM), actives largely listed as activators | 0.063% of 410,000 active; also: nearly all actives have a fitted effect of over 55% in size
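Yeast growth medium received pinned compounds, then yeast cells expressing toxic A-beta were added; plates incubated at 30 C for 48 hr. Growth read as absorbance at 600 nm, normalized to DMSO and equimolar FeCl3 plus clioquinol controls.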
TDP43 rescue: TDP-43 toxicity inhibition in yeast. TDP-43 expressing yeast growth rescue, BacTiter-Glo, 24 h. Potency, µM (titrated, usually from 46.1 µM), without a hit: top-dose growth rescue (activation), usual class: activators. 1.8% of 410,000 active; also: % of control where 0% means no effect; nearly all actives have a fitted effect of over 50% in size
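Luminescence from BacTiter-Glo reports growth of TDP-43-expressing yeast after 24 hr at 30 deg C with compound. Cells were raffinose-pregrown to mid-log, then seeded in galactose medium at OD600=0.02.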
FUS yeast rescue: FUS proteinopathy suppression in yeast; S. cerevisiae FUS-expressing, growth rescue, OD600, 24 h; 0.24% of 390,000 active; AID 1347120; Potency, µM (doses to about 76.6 µM), usual class: activators;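 also: plate controls were DMSO vehicle for no effect and reference control for full effect; nearly all actives have a fitted effect of over 55% in size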
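Toxicity suppression screen in FUS-yeast. Cells induced with 2% galactose, starting OD 0.005, treated 24hr at 30C with compounds at multiple final concentrations; growth by OD600.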
aSyn yeast inh: rescues yeast growth from alpha-synuclein toxicity | Yeast expressing alpha-synuclein, growth rescue, BacTiter-Glo, 24 h | Potency, µM (titrated, usually from 46.1 µM), inactives show top-dose growth rescue (activation), most hits filed as activators | 0.14% of 370,000 active; also: % of control where 0% means no effect; nearly all actives have a fitted effect of over 65% in size
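Screening used galactose-induced yeast with toxic alpha-synuclein levels, exposed to compound for 24 hr at 30 deg C. Cell growth, read with BacTiter-Glo luminescence, gave the measured signal.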
Mito fusion act: blocks mitochondrial division or promotes mitochondrial fusion. S. cerevisiae fusion-defective mutant growth rescue, CellTiterGlo 48 h. Potency, µM (doses to about 46.1 µM), for the others: at the highest dose growth rescue (activation), actives largely listed as activators. 0.23% of 320,000 active; also: % of control where 0% means no effect; nearly all actives have a fitted effect of over 45% in size
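Compounds are tested for their ability to restore growth of mitochondrial fusion-defective yeast strains at non-permissive 37C in YPEG medium over 48 hours. Viability is quantified by luciferase luminescence.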
The depositor's hits bear a star; i = inactive; u = inconclusive; x = not tested or not shown; ! = not confirmed by another sample. Calls follow the shape of the dose curve; as a rule, active = well fitted curve in the direction sought with a large enough effect; inconclusive = small, poorly fitted or top-dose-only effect, or another doubt; inactive = no such curve, though single readings can be large; an effect the other way counts as inactive or inconclusive. Potency is read from the fitted curve at half-maximal effect.

SMILES | Abeta rescue | TDP43 rescue | FUS yeast rescue | aSyn yeast inh | Mito fusion act
CCc1nc2nc(C)cc(Nc3cc(C)ccc3C)n2n1 | i | 20µM* | i | x | x
Cc1cccc(N2C(=O)N3[C@@H]4c5ccccc5OC[C@@H]4[C@@H](c4ccccc4)[C@@]3(C)C2=O)c1 | i | -8% | u | 23% | 8%
Cc1cccc(OCC(=O)Nc2ccc3nc(C)sc3c2)c1 | i | 2.5µM* | i | -39% | -4%
COc1cccc(NC(=O)CCSc2ccc3ccccc3n2)c1 | i | 13µM* | x | 13% | 21%
N#C/C(=C(/O)CSc1nnc(Cc2cccs2)n1C1CCCCC1)c1nc2ccccc2[nH]1 | i | 9% | 50µM* | 0% | u
Cc1csc2nc(COc3ccccc3NC(=O)c3ccc(C(C)(C)C)cc3)cc(=O)n12 | i | 18% | i | x | x
COc1ccc(Nc2ncnc3c2cnn3Cc2ccccc2)cc1OC | i | -22% | i | -8% | -1%
Cc1cccc(C(=O)O/N=C2\CCCc3ccccc32)c1 | i | 11µM* | i | 0% | 4%
Cc1cc(C)c(S(=O)(=O)N2CCN(C(=O)c3ccc(-n4nc(C)c(Cl)c4C)cc3)CC2)c(C)c1 | i | u | 16µM* | 27% | x
c1ccc(CN2CCN(Cc3c[nH]c4ccccc34)CC2)cc1 | i | -9% | i | 2% | -14%
COc1ccc([N+](=O)[O-])cc1NC(=O)Nc1ccccc1 | i | -4% | i | 15% | 1%
O=c1c2ccccc2nc(/C=C/c2cccc(Br)c2)n1CCCO | i | 14% | i | 0% | 11µM*
CCOC(=O)N1CCC(N2C(=O)c3ccccc3C2Nc2ccccc2C)CC1 (configuration not stated) | i | 10% | i | 3% | 3%
COc1ccccc1NC(=S)NC(=O)C1CC1 | i | u | x | -12% | -5%
Cc1cccn2c(=O)c(C=NCc3ccccc3)c(NCCO)nc12 | i | -19% | i | 0% | -1%
Cc1ccc(N2C(=O)c3ccc(N)cc3C2=O)cc1C | i | 11µM* | i | 2% | 10%
